In PubChem BioAssay AID463173 (ICCB-Longwood Screening Facility, Harvard Medical School, 2010):
The campaign covered roughly 52,000 compounds. About 1,700 (3.3%) were called active. What follows is part of a selection rich in actives, with near analogues and random picks from the rest. A number with no mark means an inactive call. Cut-off read from the data, not from the text of the source: active = survival mostly below about 52% (no sharp cut-off); inactive = mostly above about 56%.

System: Wild type
Test: growth inhibition of S. aureus wild type versus tarO mutant, primary screen, teichoic acid synthesis inhibitors, RN4220, OD600 (AID 463173)
Conditions: S. aureus RN4220 wild type/DeltatarO growth, OD600, 18 h, hits give low values, screened at 18.75 µg/mL (by protocol)

Row | Compound | survival
1 | CCOC(=O)Cn1c(=O)n(-c2ccccc2OC)c2nc(-c3cccc(F)c3)nc(C(N)=O)c21 | 57%
2 | Fc1ccc([C@@H]2Nc3ccccc3[C@@H]3C=CC[C@@H]32)cc1 | 88%
3 | CC(=O)N1c2ccc(S(=O)(=O)N3CCCCCC3)cc2CC1C(=O)NCc1ccccc1F (configuration not stated) | 131%
4 | CC(C)COc1ccc(C(=O)N2CCC(c3nc4ccccc4s3)CC2)cc1 | 42%
5 | Cc1ccc2ccc(C(Nc3ccccn3)c3ccccc3)c(O)c2n1 (configuration not stated) | 69%
6 | O=C(NCCc1ccccc1)C1COc2ccccc2C1 (configuration not stated) | 10% (active)
7 | COc1ccc(O)c(-c2cn[nH]c2-c2cccs2)c1 | 105%
8 | COc1cccc(NC(=O)C2CCC(CNS(=O)(=O)c3ccc4c(c3)CC(C)N4C(C)=O)CC2)c1 (configuration not stated) | 95%
9 | CN(C)CCCNC(=O)C(=O)NCC(c1ccc2c(c1)OCO2)N1CCOCC1 (configuration not stated) | 124%
10 | CCOc1ccccc1NC(=O)N(Cc1ccc(C)o1)C1CCN(C(C)=O)CC1 | 75%
11 | CCn1ccc2c(OCC(=O)Nc3ccccc3C(F)(F)F)cccc2c1=O | 80%
12 | Cc1cc(=O)n(Cc2cccc(Cl)c2)c2c1c(C)nn2C | 66%
13 | CCOc1ccc(-c2c(C)nn3c(C)c(C(=O)NCc4ccc(Cl)cc4)cnc23)cc1OCC | 123%
14 | Cc1ccc(OCC(=O)Nc2ccc(C(=O)OCc3cc(=O)n4nc(C5CC5)sc4n3)cc2)cc1 | 81%
15 | CCN(CC)C(=O)CSc1nc2ccccc2c(=O)n1CC | 107%
16 | CC(C)(C)c1ccc(-c2nnc(-c3ccccc3NC(=O)c3ccc(F)cc3F)o2)cc1 | 144%
17 | Cc1ccc(NC(=O)CSc2nc3ccccc3n2CC(=O)N(C)C2CCCCC2)cc1C | 78%
18 | O=C(COc1ccccc1)Nc1ccc(C(=O)OCc2cc(=O)n3nc(C4CC4)sc3n2)cc1 | 64%
19 | CCc1ccc(-n2nc3cc(C)c(NC(=O)c4cc(OC)cc(OC)c4)cc3n2)cc1 | 69%
20 | Cc1ccc(C)c(N2CCN(S(=O)(=O)c3ccc(F)c(C(=O)Nc4ccc(Cl)cc4Cl)c3)CC2)c1 | 80%
21 | CCN(c1ccccc1)S(=O)(=O)c1cc(C(=O)Nc2ccc(Br)cc2)ccc1F | 1% (active)
22 | CCOc1ccc(CNC(=O)c2ccc3c(c2)nc2n3CCC(C)C2)cc1OC (configuration not stated) | 73%
23 | COC(=O)/C=C1/C(=O)N(C(C)=O)c2ccccc21 | 108%

Row | Compound | survival
24 | CCc1ccc(C(=O)c2cn(CC(=O)Nc3cccc(OC)c3)c3ccc(OC)cc3c2=O)cc1 | 77%
25 | CCOc1ccc(-c2c(C)nn3c(C)c(C(=O)NCC(C)c4ccccc4)cnc23)cc1OCC (configuration not stated) | 72%
26 | Cc1ccccc1NCc1nc2ccccc2n1CCOc1ccccc1 | -20% (active)
27 | CCOc1ccccc1NC(=O)CN1c2ccccc2S(=O)(=O)c2ccccc21 | 10% (active)
28 | CCOc1ccc(C2C(=O)N(C3CCCCCC3)CC(=O)N2Cc2ccccc2)cc1OC (configuration not stated) | 75%
29 | CC(=O)c1cc2c(cc1N/C(=N/S(=O)(=O)c1ccc(C)cc1)c1ccc(Cl)cc1)OCO2 | 10% (active)
30 | COc1cccc(CNC(=O)c2cc(C)nc3c2c(C)nn3-c2cccc(F)c2)c1 | 131%
31 | Cc1cccc(S(=O)(=O)c2cn(Cc3ccccc3)c3cc(N4CCCCC4)c(F)cc3c2=O)c1 | 99%
32 | COc1cc(NC(=O)c2cc3c(=O)n(Cc4ccco4)ccc3nc2C)cc(OC)c1OC | 63%
33 | CCCC(=O)Nc1ccc(Cl)c(NC(=O)c2cccnc2Cl)c1 | 114%
34 | CCOc1ccc(C2=C(C(=O)CC)Sc3nncn3N2C(=O)CC)cc1 | -1% (active)
35 | c1ccc(-n2nnnc2N2CCCC2)cc1 | 102%
36 | CCOc1ccc(CNC(=O)CS(=O)(=O)c2cccc3nsnc23)cc1 | 126%
37 | O=C(NCc1ccc(F)cc1)c1ccc2c(Cl)c3c(nc2c1)CCCC3 | 62%
38 | COc1ccccc1C(=O)N1c2ccccc2C(C)(c2ccc(Cl)cc2)CC1(C)C (configuration not stated) | 2% (active)
39 | COc1ccccc1CNC(=O)CCC1N=C2c3ccccc3N=C(SCc3cccc(Cl)c3)N2C1=O (configuration not stated) | 82%
40 | O=C(NCC12CC3CC(CC(C3)C1)C2)c1cc2nc(-c3ccc(Cl)cc3)cc(C(F)(F)F)n2n1 | 60%
41 | COc1ccc(-c2cc(C(=O)Oc3cccc(C)c3)c3ccccc3n2)cc1 | 3% (active)
42 | Cc1ccc(CN(Cc2ccco2)C(=O)COc2ccccc2C)cc1 | 83%
43 | CCCCN(CC)c1nc(-c2ccccc2F)nc2ccccc12 | 71%
44 | COc1ccc(-n2ccnc(NCc3ccc(Cl)cc3)c2=O)cc1 | 0% (active)
45 | CCc1ccc(NC(=O)CC2C(=O)N(c3ccc(Cl)cc3)C(=O)N2Cc2cccs2)cc1 (configuration not stated) | 47%
46 | Cc1cc(OC(=O)c2cc(-c3ccc4c(c3)OCCO4)on2)ccc1Cl | -6% (active)

Row | Compound | survival
47 | CC(Nc1ccc(-c2nc(-c3ccncc3)no2)cc1[N+](=O)[O-])c1ccccc1 (configuration not stated) | 87%
48 | Cc1ccc2c(=O)c(C(=O)c3cccc(Cl)c3)cn(CC(=O)NC3CCCCC3)c2n1 | 126%
49 | Cc1nn(CCC(=O)NCc2ccc(Cl)cc2)c(=O)c2nn(-c3ccccc3)c(C)c12 | -3% (active)
50 | CCCn1c(=O)n(-c2ccccc2)c(=O)c2sc3ccccc3c21 | 93%
51 | COc1ccc(NC(=O)N2CCN(c3cc(-c4noc(C)n4)ccc3C)CC2)c(OC)c1 | 133%
52 | COc1cc(OC)c(Nc2c3c(nc4nc(-c5cccs5)nn24)CCCC3)cc1Cl | 85%
53 | COc1ccc(C(=O)NCc2ccc3c(c2)CCN3C(=O)c2ccccc2)cc1 | 82%
54 | Cc1ccc(-n2ncc(C(=O)Nc3ccc4c(c3)OCCO4)c2C2CCN(C(=O)OC(C)(C)C)CC2)cc1C | 82%
55 | O=C1c2ccccc2-c2onc3c(Br)cc(NC4CCCCC4)c1c23 | 86%
56 | CCOc1ccc(S(=O)(=O)NCC(c2ccco2)S(=O)(=O)c2ccc(F)cc2)cc1 (configuration not stated) | 90%
57 | CCc1ccc(NCc2cc3cc4c(cc3n(CC(=O)Nc3ccc(C)cc3)c2=O)OCO4)cc1 | 113%
58 | Cc1ccc(-c2nn(CC(=O)NC3CCCCC3)c3c2cnc2ccccc23)cc1 | 75%
59 | O=C(CSC1=Nc2ccccc2N=C(c2ccc(F)cc2)C1)Nc1ccc(Cl)cc1 | 92%
60 | Cc1ccccc1NC(=O)CSc1nnc(C)c(=O)[nH]1 | 89%
61 | CCCn1cnc2cc(NC(=O)c3cc(OC)c(OC)c(OC)c3)ccc21 | 76%
62 | Cc1ccc(C)c(N2CCN(C(=O)C3CCC(CNS(=O)(=O)c4ccc(Br)s4)CC3)CC2)c1 (configuration not stated) | 76%
63 | O=C(CSc1nnc(NC(=O)C2CC2)s1)Nc1ccccc1F | 108%
64 | O=C(NCCn1cc(SCc2cccc(F)c2)c2ccccc21)c1cccc(C(F)(F)F)c1 | 8% (active)
65 | COC(=O)C1CCN(S(=O)(=O)c2cc3c4c(c2)C(C)C(=O)N4CCC3)CC1 (configuration not stated) | 125%
66 | COc1ccc(-c2oc3ncn4nc(COc5cccc(C)c5C)nc4c3c2-c2ccc(OC)cc2)cc1 | 77%
67 | CCCCc1nn2c(=O)cc(COC(=O)c3cccc(NC(=O)c4cccc(Cl)c4)c3)nc2s1 | 85%
68 | Cc1nc(SCC(=O)OC(C)(C)C)c2c3c(sc2n1)CCCC3 | 15% (active)
69 | Cc1ccc(C(=O)Nc2ccccc2)cc1S(=O)(=O)Nc1ccc(Br)cc1 | 7% (active)

Row | Compound | survival
70 | COc1ccccc1OC(C)C(=O)Nc1cccc(-c2nc3ccccc3o2)c1 (configuration not stated) | 3% (active)
71 | CN(C(=O)c1c[nH]c2ccc(S(=O)(=O)Nc3cccc(C(F)(F)F)c3)cc2c1=O)C1CCCCC1 | 71%
72 | O=C(Nc1ccc(Cl)cc1)c1ccc2oc(=O)n(Cc3ccccc3)c2c1 | 63%
73 | O=C(CSc1nnc(-c2ccccc2)o1)N1CCCc2ccccc21 | 68%
74 | COc1ccc(NCc2nc3ccccc3n2CCOc2ccccc2C)cc1 | 4% (active)
75 | Cc1ccc(NC(=O)c2cccc(NC(=O)N3CCSc4ncccc43)c2)cc1F | 92%
76 | CCOC(=O)c1c(NC(=O)c2cc3nc(-c4ccccc4)cc(C(F)(F)F)n3n2)sc2c1CCC(C)C2 (configuration not stated) | 65%
77 | CCOc1ccc(NC(=O)CSc2ncc3c(n2)-c2ccccc2N(Cc2ccccc2C)S3(=O)=O)cc1 | 63%
78 | Cc1cccc(C(=O)Nc2cccc(OCc3cc(=O)n4cccc(C)c4n3)c2)c1 | 76%
79 | Cc1ccn2c(Nc3ccccc3C)c(-c3ccc(N4CCOCC4)cc3)nc2c1 | 113%
80 | Cc1nc(C)c(CC(=O)O)c(=O)[nH]1 | 112%
81 | COc1ccc(-c2nc3ccccc3n3c(-c4cccc(C)c4)c4c(=O)n(C)c(=O)n(C)c4c23)cc1OC | 77%
82 | Cc1ccc(Cn2c(=O)n(-c3ccc(C)c(C)c3)c(=O)c3c(C)c(C)sc32)cc1 | 46% (active)
83 | COc1ccc(-c2nc(CSCC(=O)N3CCN(c4ccccc4F)CC3)c(C)o2)cc1 | 24%
84 | CCOC(=O)C1CCC(CN(Cc2ccc(Cl)cc2)S(=O)(=O)c2cc(Cl)cc(Cl)c2)CC1 (configuration not stated) | 59%
85 | CCOc1ccccc1N(C)C(=O)c1cc2c(s1)-c1ccccc1OC2 | 13% (active)
86 | Cc1cccc(NC(=O)COC(=O)CCCC2=NS(=O)(=O)c3ccccc3N2)c1 | -4% (active)
87 | Cc1ccc2c(c1)c1c3n2CCN(C(=O)c2ccc(C(F)(F)F)cc2)C3CCC1 (configuration not stated) | 49%
88 | O=[N+]([O-])c1ccc(S(=O)(=O)NCc2nc3cccnc3n2Cc2ccccc2Cl)cc1 | 74%
89 | Cc1ccc(C)c(Cn2c(=O)n(-c3ccc(Cl)cc3)c(=O)c3c(C)c(C)sc32)c1 | 73%
90 | COc1ccccc1NC(=O)CCn1cnc2ccccc2c1=O | 76%
91 | CCCCNc1nc2c(-c3cccc(Br)c3)nnn2c2ccccc12 | 92%
92 | COc1ccccc1C(=O)Nc1c(C(=O)Nc2ccccc2F)oc2ccccc12 | 2% (active)
